# Measurements taken from the supplement of paper PMC10849652.
# Targets with a hit are over-represented here; the source holds about 8,800 in all. About 0.5% of all pairs of compound and target were hits. Values without a mark were called inactive.
# Experiments:
# Test in all cases: log2 fold change, soluble protein after heating vs DMSO (PISA); higher = thermal stabilisation; K562 lysate, 10 uM; active = over 0.2 and 3.5 SD of the protein, either way, in both replicates (recomputed)
# [1] = compound: CCCS(=O)(=O)Nc1ccc(F)c(C(=O)c2c[nH]c3ncc(-c4ccc(Cl)cc4)cc23)c1F [vemurafenib]
# How it was run: (§1)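 Quantification was by TMTpro 16plex LC-MS/MS with equalised channel sums, applied to the supernatant after 21,000xg for 90 min. Samples were crude K562 extract at 1 mg/mL protein in PBS pH 7.4 with 1 mM MgCl2, treated with 10 μM compound for 30 min, heated for 3 min across 48°C-58°C, pooled and brought to 0.5% NP-40 at 4°C. Values are log-two fold changes in thermal stability relative to solvent controls, from duplicates.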
# [2] = compound: CCCS(=O)(=O)Nc1ccc(F)c(C(=O)c2c[nH]c3ncc(Cl)cc23)c1F
# How it was run: as §1
# [3] = compound: CCN(CCCOc1ccc2c(Nc3cc(CC(=O)Nc4cccc(F)c4)[nH]n3)ncnc2c1)CCOP(=O)(O)O [barasertib]
# How it was run: as §1
# [4] = compound: CC[C@@H]1C(=O)N(C)c2cnc(Nc3ccc(C(=O)NC4CCN(C)CC4)cc3OC)nc2N1C1CCCC1
# How it was run: as §1
# [5] = compound: CC[C@@H]1C(=O)N(C)c2cnc(Nc3ccc(C(=O)N[C@H]4CC[C@H](N5CCN(CC6CC6)CC5)CC4)cc3OC)nc2N1C(C)C [volasertib]
# How it was run: as §1
# [6] = compound: CCn1c(C(=O)N(C2CC2)C2CC2)cc2c3c(ncn3C)c(Nc3cc(C)n(C)n3)nc21
# How it was run: as §1
# [7] = compound: CCn1cc(-c2ccnc3[nH]c(-c4cccc(CN(C)C)c4)cc23)c(-c2ccc(NC(=O)N(C)C)cc2)n1
# How it was run: as §1
# [8] = compound: CN1CCC(CNc2ccc3ncc(-c4cccc(OC(F)(F)F)c4)n3n2)CC1
# How it was run: as §1
# [9] = compound: CN1CCN(CCOc2cc(OC3CCOCC3)c3c(Nc4c(Cl)ccc5c4OCO5)ncnc3c2)CC1 [saracatinib]
# How it was run: as §1
# [10] = compound: CN1CCN(c2nc(C3=C(c4c[nH]c5ccccc45)C(=O)NC3=O)c3ccccc3n2)CC1 [sotrastaurin]
# How it was run: as §1
# Chain of UniProt Q16629 (Q16629 whole entry, looked up): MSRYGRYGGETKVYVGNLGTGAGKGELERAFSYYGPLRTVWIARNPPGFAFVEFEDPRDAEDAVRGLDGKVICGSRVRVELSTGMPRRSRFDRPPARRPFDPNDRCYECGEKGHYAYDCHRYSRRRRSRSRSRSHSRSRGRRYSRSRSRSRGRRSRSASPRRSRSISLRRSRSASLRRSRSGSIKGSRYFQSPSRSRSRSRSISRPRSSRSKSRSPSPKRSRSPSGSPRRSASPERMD
# Chain of UniProt Q8NDV3 (Q8NDV3 whole entry, looked up): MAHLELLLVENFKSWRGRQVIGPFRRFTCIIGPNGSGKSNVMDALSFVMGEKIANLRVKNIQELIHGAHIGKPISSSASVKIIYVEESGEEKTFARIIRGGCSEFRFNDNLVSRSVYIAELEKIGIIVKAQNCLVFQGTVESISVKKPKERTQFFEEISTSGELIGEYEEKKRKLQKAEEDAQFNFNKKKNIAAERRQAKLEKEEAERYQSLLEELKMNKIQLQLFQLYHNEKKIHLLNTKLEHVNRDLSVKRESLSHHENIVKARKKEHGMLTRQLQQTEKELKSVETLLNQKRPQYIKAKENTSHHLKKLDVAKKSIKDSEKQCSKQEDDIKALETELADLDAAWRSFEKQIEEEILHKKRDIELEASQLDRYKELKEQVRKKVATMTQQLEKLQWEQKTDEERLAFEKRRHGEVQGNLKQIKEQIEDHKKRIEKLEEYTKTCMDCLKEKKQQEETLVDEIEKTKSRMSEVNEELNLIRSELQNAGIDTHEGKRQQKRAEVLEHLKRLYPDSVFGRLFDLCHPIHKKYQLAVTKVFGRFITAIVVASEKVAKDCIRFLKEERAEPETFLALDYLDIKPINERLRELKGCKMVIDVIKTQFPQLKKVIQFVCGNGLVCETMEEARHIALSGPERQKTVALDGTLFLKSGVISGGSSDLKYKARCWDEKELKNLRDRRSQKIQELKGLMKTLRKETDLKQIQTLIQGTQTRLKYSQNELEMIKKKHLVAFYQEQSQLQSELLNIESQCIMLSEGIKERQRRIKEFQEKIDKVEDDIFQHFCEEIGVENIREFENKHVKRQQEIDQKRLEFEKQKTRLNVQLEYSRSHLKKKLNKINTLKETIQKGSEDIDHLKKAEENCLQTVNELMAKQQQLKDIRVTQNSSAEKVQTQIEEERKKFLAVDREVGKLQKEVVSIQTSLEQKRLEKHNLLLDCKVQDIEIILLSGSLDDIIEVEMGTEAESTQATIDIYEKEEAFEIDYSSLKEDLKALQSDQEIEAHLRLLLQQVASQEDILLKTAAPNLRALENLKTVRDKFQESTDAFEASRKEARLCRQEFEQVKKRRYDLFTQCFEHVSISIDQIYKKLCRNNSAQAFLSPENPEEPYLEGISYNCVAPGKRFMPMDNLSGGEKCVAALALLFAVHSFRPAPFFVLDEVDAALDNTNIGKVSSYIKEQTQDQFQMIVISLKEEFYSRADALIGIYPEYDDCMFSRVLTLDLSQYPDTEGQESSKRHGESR
# Chain of UniProt Q9H2H9 (Q9H2H9 whole entry, looked up): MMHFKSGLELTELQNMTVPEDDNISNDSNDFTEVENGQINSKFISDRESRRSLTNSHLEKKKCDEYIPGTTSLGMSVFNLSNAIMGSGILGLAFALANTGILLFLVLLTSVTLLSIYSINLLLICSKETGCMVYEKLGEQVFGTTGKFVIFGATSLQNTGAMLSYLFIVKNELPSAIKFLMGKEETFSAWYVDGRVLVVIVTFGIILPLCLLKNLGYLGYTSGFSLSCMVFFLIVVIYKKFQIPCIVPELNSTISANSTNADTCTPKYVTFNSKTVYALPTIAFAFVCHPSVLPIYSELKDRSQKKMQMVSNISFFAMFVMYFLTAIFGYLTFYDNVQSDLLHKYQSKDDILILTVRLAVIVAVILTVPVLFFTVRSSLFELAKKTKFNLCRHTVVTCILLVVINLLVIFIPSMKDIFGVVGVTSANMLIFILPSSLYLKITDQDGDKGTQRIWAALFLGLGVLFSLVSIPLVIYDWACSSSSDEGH
# Chain of UniProt Q9UJC5 (Q9UJC5 whole entry, looked up): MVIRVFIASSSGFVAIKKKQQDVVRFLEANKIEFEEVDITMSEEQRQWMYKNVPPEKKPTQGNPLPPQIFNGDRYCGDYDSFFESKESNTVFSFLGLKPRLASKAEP
# Chain of UniProt Q9C0B7 (Q9C0B7 whole entry, looked up): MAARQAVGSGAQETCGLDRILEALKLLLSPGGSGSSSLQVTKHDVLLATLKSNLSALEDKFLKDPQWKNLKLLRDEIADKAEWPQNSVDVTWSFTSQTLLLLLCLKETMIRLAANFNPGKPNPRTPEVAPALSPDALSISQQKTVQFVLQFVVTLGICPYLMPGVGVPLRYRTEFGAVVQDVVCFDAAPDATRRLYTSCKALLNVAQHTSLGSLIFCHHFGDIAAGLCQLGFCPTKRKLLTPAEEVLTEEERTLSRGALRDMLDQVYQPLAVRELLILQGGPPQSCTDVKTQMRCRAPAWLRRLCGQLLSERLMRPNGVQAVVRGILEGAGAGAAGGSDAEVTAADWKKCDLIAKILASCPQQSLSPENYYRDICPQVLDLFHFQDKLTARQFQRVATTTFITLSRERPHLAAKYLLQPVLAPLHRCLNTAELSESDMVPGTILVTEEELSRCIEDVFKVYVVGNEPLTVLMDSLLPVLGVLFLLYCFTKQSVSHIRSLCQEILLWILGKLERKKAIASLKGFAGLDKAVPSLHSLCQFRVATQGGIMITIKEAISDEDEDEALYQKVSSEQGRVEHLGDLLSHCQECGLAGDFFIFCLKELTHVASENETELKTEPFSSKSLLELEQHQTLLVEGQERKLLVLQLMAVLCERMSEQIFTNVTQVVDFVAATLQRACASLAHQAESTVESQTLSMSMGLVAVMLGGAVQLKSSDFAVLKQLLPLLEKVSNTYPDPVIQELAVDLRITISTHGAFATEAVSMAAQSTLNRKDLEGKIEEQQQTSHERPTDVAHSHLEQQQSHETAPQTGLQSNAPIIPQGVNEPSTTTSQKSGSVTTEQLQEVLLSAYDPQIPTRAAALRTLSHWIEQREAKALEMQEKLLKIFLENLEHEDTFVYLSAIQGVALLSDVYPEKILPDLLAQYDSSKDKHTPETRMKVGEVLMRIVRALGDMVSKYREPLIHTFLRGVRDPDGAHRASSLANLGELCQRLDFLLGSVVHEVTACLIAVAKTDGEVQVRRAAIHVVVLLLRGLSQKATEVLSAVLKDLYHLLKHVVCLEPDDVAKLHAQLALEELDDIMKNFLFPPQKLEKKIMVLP
# Chain of UniProt Q86XZ4 (Q86XZ4 whole entry, looked up): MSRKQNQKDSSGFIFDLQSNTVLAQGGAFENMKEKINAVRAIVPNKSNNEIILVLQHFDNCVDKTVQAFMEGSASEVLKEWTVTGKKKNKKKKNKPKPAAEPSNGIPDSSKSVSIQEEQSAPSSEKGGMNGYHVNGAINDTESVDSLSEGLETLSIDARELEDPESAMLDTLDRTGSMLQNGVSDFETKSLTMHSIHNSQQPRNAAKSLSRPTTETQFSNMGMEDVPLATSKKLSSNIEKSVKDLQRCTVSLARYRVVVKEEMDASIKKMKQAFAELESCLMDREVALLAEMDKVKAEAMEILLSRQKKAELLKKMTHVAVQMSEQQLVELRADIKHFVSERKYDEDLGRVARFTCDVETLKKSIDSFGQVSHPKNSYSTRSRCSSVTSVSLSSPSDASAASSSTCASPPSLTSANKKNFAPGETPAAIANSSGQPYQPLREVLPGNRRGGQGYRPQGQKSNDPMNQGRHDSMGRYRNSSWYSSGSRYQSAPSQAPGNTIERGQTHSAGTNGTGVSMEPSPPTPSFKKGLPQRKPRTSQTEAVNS
# Chain of UniProt O95926 (O95926 whole entry, looked up): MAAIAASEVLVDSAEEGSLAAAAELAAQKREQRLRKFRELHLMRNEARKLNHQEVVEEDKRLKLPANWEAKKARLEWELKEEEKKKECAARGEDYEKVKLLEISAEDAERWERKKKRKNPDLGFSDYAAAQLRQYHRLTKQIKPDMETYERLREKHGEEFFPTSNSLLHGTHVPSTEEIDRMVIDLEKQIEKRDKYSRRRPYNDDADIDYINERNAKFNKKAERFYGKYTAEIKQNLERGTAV
# Chain of UniProt Q99963 (Q99963 whole entry, looked up): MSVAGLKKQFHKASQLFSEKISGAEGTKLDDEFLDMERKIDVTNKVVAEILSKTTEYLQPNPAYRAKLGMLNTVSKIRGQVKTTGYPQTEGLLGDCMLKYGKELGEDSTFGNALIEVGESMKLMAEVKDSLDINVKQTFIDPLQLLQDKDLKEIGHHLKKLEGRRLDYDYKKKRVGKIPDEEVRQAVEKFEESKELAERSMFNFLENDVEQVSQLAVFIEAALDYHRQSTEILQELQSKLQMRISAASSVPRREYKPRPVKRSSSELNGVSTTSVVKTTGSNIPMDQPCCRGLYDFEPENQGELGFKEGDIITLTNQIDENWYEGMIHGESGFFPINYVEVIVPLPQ
# Chain of UniProt Q96KF7 (Q96KF7 whole entry, looked up): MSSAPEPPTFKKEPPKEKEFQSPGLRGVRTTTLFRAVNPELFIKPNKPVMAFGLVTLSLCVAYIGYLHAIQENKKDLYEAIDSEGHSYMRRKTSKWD
# Chain of UniProt Q8IX90 (Q8IX90 whole entry, looked up): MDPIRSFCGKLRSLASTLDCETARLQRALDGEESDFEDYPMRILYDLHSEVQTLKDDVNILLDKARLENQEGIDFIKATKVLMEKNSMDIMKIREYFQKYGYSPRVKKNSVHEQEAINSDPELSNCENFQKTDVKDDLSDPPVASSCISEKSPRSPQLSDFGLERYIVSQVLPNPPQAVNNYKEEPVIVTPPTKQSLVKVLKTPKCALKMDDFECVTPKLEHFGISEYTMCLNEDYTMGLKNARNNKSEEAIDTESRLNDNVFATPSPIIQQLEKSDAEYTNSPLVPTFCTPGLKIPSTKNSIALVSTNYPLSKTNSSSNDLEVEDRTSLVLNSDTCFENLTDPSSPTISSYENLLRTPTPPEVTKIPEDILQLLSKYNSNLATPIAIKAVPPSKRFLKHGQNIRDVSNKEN
# Chain of UniProt P10124 (P10124 whole entry, looked up): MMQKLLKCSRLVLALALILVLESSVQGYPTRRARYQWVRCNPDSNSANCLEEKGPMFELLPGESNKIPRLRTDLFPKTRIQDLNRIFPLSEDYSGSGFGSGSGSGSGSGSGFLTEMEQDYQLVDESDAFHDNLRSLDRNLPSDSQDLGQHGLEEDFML
Target,log2 fold change [1],log2 fold change [2],log2 fold change [3],log2 fold change [4],log2 fold change [5],log2 fold change [6],log2 fold change [7],log2 fold change [8],log2 fold change [9],log2 fold change [10]
SRSF9 (UniProt Q13242),-0.104,0.009,0.049,-0.05,-0.029,0.03,-0.006,-0.029,-0.021,-0.064
SMIM8 (UniProt Q96KF7),0.037,0.048,0.088,-0.003,0.012,0.057,-0.382 (active),0.177,-0.071,-0.027
SMC3 (UniProt Q9UQE7),-0.018,0.004,-0.004,0.008,-0.013,0.003,0.041,-0.018,-0.011,-0.016
SLC29A2 (UniProt Q14542),0.003,0.012,0.029,0.049,-0.041,-0.079,-0.729 (active),0.206,-0.004,0.013
SQLE (UniProt Q14534),0.036,-0.01,0.103,0.051,0.073,-0.063,-0.06,-0.02,0.077,0.065
SH3BGRL2 (UniProt Q9UJC5),-0.013,0.021,0.022,0.076,0.006,-0.007,0.387 (active),-0.052,0.014,0.002
SYNRG (UniProt Q9UMZ2),-0.006,0.022,0.015,0.037,0,-0.019,0.017,-0.1,0.013,-0.009
STK26 (UniProt Q9P289),0.021,-0.008,-0.009,-0.032,-0.064,0.037,-0.045,-0.048,-0.02,0.006
SRGN (UniProt P10124),0.177,0.093,-0.033,0.059,-0.086,-0.005,-0.022,0.101,0.043,0.069
SH3BP5L (UniProt Q7L8J4),0.078,0.02,-0.029,0.011,0.013,-0.011,-0.014,0.072,0.05,0
SKA3 (UniProt Q8IX90),0.047,0.011,-0.062,0.016,0.007,-0.018,-0.027,0.023,0.017,0.028
SRM (UniProt P19623),-0.004,-0.003,-0.008,-0.02,-0.034,-0.001,0.015,0,0.02,0.011
SLC25A32 (UniProt Q9H2D1),0.053,0.01,-0.012,-0.013,0.002,-0.045,-0.129,0.054,0.029,0.007
SMARCA4 (UniProt P51532),0.011,0.006,0.038,-0.058,-0.024,0.02,-0.044,-0.024,0.011,0.034
SKA1 (UniProt Q96BD8),-0.004,-0.01,-0.017,-0.234 (active),-0.121,0.003,-0.167,0.021,0.071,0.066
SPPL2A (UniProt Q8TCT8),0.312,0.023,0.077,-0.016,0.011,-0.062,-0.196,0.202,–,-0.029
SRSF7 (UniProt Q16629),0.012,0.03,-0.057,-0.007,0.012,0.017,-0.034,0.193,-0.008,0.028

Target,log2 fold change [1],log2 fold change [2],log2 fold change [3],log2 fold change [4],log2 fold change [5],log2 fold change [6],log2 fold change [7],log2 fold change [8],log2 fold change [9],log2 fold change [10]
TANGO6 (UniProt Q9C0B7),0.062,-0.113,0.036,0.023,0.042,-0.054,-0.187,0.121,-0.011,0.081
SMC1B isoform 3 (UniProt Q8NDV3),0.149,0.002,0.003,-0.073,0.024,-0.071,–,–,0.055,-0.02
SSB (UniProt P05455),-0.004,-0.02,-0.001,-0.011,0.011,0.002,0.011,-0.021,-0.015,-0.016
SPG11 (UniProt Q96JI7),0.084,-0.011,0.006,-0.042,-0.037,-0.05,0.06,-0.13,0.077,0.007
SMG5 (UniProt Q9UPR3),0.009,0.048,0.047,0.029,-0.006,0.068,0.038,-0.004,0.05,-0.024
STUB1 (UniProt Q9UNE7),0.01,0.02,-0.007,-0.072,-0.051,0.018,-0.015,-0.03,0.006,0.004
SPATS2 (UniProt Q86XZ4),-0.013,0.032,0.071,-0.175,-0.041,0.128,0.144,0.038,-0.12,0.031
SURF2 (UniProt Q15527),-0.009,-0.002,-0.007,0.049,0.002,0.127,-0.063,0.02,0.004,-0.007
SNRPD3 (UniProt P62318),0.022,-0.012,-0.006,-0.049,-0.004,0.052,-0.254,0.135,0.046,0.024
SNUPN (UniProt O95149),-0.008,0.007,0.06,-0.082,0.04,0.051,-0.024,-0.036,–,0.028
SMYD3 (UniProt Q9H7B4),0.036,0.013,0.017,-0.137,-0.051,-0.02,–,–,0.045,-0.005
STN1 (UniProt Q9H668),0.047,-0.389,0.114,-0.071,-0.068,-0.016,-0.179,0.31,–,-0.025
SLC22A18 (UniProt Q96BI1),0.026,0.046,-0.059,0.044,0.08,–,0.026,-0.032,–,0.073
SLC38A1 (UniProt Q9H2H9),0.03,-0.007,0,0.035,0.066,0.008,-0.269 (active),0.102,-0.002,0.024
SH3GL3 isoform 3 (UniProt Q99963),0.08,0.012,0.063,-0.032,-0.049,-0.051,-0.761 (active),0.33,-0.008,0.035
SYF2 (UniProt O95926),-0.012,-0.042,-0.039,0.096,0.038,-0.044,-0.043,0.028,0.015,-0.008
